Assay outcomes deposited in PubChem by National Center for Advancing Translational Sciences (NCATS).
Only some compounds are listed: those with a hit (about 7.5% of all), similar ones and a draw of the others.
FLuc counter – counter-screen for miR-21 project: firefly luciferase inhibitors or activators. P08659. purified FLuc, Km substrates, luminescence inhibition. Potency, µM (titrated, usually from 57.5 µM), without a hit: top-dose activity change, negative = inhibition, hits mostly inhibitors. 6.9% of 360,000 active;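 further: plate controls were vehicle for no effect and reference inhibitor for full effect; nearly all actives have a fitted effect of over 55% in size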
Target sequence (P08659 whole entry, looked up): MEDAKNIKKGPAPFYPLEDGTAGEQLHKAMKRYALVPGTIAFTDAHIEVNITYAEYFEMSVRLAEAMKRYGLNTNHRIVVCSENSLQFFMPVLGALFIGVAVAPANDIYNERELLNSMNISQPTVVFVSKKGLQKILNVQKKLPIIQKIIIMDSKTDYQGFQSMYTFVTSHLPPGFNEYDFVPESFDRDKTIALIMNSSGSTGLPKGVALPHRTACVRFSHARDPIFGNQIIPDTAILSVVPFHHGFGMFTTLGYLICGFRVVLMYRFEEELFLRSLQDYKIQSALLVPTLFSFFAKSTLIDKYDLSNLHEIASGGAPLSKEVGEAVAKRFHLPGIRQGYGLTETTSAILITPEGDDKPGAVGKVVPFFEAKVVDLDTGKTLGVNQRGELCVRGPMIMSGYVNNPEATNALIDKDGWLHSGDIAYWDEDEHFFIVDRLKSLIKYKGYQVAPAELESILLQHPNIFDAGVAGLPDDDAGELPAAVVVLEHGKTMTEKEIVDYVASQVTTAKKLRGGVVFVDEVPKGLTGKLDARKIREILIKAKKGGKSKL
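Purified P. pyralis luciferase, 10 nM final, with Km-level 10 uM D-luciferin and 10 uM ATP in 50 mM Tris acetate pH 7.5, 10 mM Mg acetate, 0.01% Tween-20, 0.05% BSA; 6-point qHTS titration about 60 µM downward; luminescence read.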
ELG1 genotoxic – induces genotoxicity in HEK293T cells with luciferase-tagged ELG1; HEK293T ELG1-luciferase reporter, luminescence, 16 h; Potency, µM (highest dose often 46 µM), for inactives: at the highest dose activity change, positive = activation, most hits filed as activators; 1.3% of 330,000 active; AID 504466; further: % of control where 0% means no effect; nearly all actives have a fitted effect of over 60% in size
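DMSO vehicle served as control against compound-treated ELG1-luciferase HEK293T cells; exposure lasted 16 hr at 37 °C and 5% CO2, followed by ONE-Glo luminescence detection after 30 min.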
KinaseGlo FLuc – counter-screen: inhibitors of Kinase-Glo firefly luciferase. 0.28% of 200,000 active. AID 1379. Kinase-Glo luciferase, ATP luminescence, 8 min. Q27757. Potency, µM (highest dose often 38.3 µM), for the others: top-dose activity change, negative = inhibition, most hits filed as inhibitors; further: on the % scale 0 is the no-effect control and ±100 the full control effect; nearly all actives have a fitted effect of over 60% in size
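Inhibition of Kinase-Glo luciferase light generation was assessed at 10 uM ATP in pH 7.2 imidazole buffer, with luminescence measured after eight minutes at ambient temperature.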
Rab9 promoter act – activators of Rab9 promoter; Huh7 Rab9 promoter-luciferase reporter, luminescence, 24 h; Potency, µM (titrated, usually from 9.22 µM), inactives show at the top dose activation, negative = inhibition, actives largely listed as activators; 2.8% of 320,000 active; AID 485297; further: % of control where 0% means no effect; nearly all actives have a fitted effect of over 60% in size
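Steps: seed 1500 Huh7 Rab9-luc cells per well, rest 2 h at 37 °C; add compound in DMSO; incubate 24 h; add luciferase reagent, 10 min ambient; read luminescence.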
NPC1 promoter act – activators of NPC1 promoter; 2.4% of 320,000 active; Potency, µM (series often up to 9.22 µM), inactives show top-dose activation, hits mostly activators; Huh7 NPC1 promoter luciferase reporter, 24 h; further: % of control where 0% means no effect; nearly all actives have a fitted effect of over 60% in size
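Luminescence from an NPC1 promoter-driven luciferase reporter in stably transfected Huh7 cells was measured after 24 h compound treatment at 37 °C, followed by 10 min ambient incubation with luciferase detection reagent.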
SMN2 splice enh – SMN2 splice variant enhancement; HEK293 SMN2-luciferase splicing reporter, luminescence, 30-36 h; Potency, µM (doses to about 46.1 µM), for inactives: at the top dose activity change, positive = activation, hits mostly activators; 2.8% of 210,000 active; AID 1458; further: % of control where 0% means no effect; nearly all actives have a fitted effect of over 55% in size
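HEK293 cells carry an SMN2 […]–luciferase reporter in which exon 7 inclusion puts luciferase in frame. Cells were plated 10-12 h before compound addition, then incubated 30-36 h at 37C. ONE-Glo luminescence was read; sodium butyrate at 4.5 mM final served as control.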
* = called active by the depositor; ? = inconclusive; . = not tested or not shown. The call rests on the fitted dose curve; in most records, active means well fitted curve in the direction sought with a large enough effect; inconclusive means small, poorly fitted or top-dose-only effect, or another doubt; inactive means no such curve, though single readings can be large; an effect the other way counts as inactive or inconclusive. Potency means the concentration at half of the fitted maximal effect.

SMILES	FLuc counter	ELG1 genotoxic	KinaseGlo FLuc	Rab9 promoter act	NPC1 promoter act	SMN2 splice enh
O=C(Nc1nccs1)C(=O)c1c[nH]c2ccccc12	7.57µM*	8.2µM*	-6.5%	3.16µM*	?	?
CC(C)Cc1cc(C(=O)Nc2ccc(Br)cc2)no1	2.69µM*	?	.	?	?	.
Cc1ccc2cccc(NC(=O)c3ccc(-c4cccc([N+](=O)[O-])c4)o3)c2n1	-4.7%	.	.	.	.	3.0%
CCc1ccc(-c2nc(-c3ccncc3)no2)cc1	0.675µM*	0.731µM*	8.2%	?	0.355µM*	7.94µM*
CC1=C/C(=C(/c2ccc(O)c(C)c2)c2ccccc2S(=O)(=O)O)C=CC1=O	?	-1.1%	.	-5.9%	-5.0%	.
O=C(Nc1ccn(C2CC(OC(=O)c3ccccc3)C(CO)O2)c(=O)n1)c1ccccc1 (centres undefined)	-0.3%	-4.3%	-7.0%	3.1%	1.3%	-7.7%
O=c1c(=NNc2ccccc2Cl)c(=O)c2ccccc12	0.0757µM*	?	6.31µM*	?	3.16µM*	-14.7%
Cc1ccc(/C=C2/Sc3ccc(C(=O)N4CCN(C)CC4)cc3NC2=O)cc1	15.1µM*	2.2%	.	0.4%	-1.0%	.
COc1cc2c(=O)c(C(=O)c3ccc(F)cc3)cn(Cc3cccc(F)c3)c2cc1OC	1.1%	.	.	.	.	-8.4%
Cc1cccc(-c2cc3nc4c(c(N5CCOCC5)n3n2)CCCC4)c1	2.39µM*	?	-6.7%	?	?	-19.3%
CCOC(=O)Cc1c(C)nc2c(-c3cccc(Br)c3)cnn2c1C	-3.5%	3.4%	-3.7%	5.5%	-2.8%	-9.9%
Cc1ccc(-c2cc(C(=O)Nc3ccc(S(=O)(=O)Nc4nc(C)cc(C)n4)cc3)c3ccccc3n2)cc1	16.9µM*	1.8%	0.0%	3.4%	0.9%	14.1µM*
O=C(Cn1c(=O)oc2ccccc21)Nc1ccc2c(c1)OCCO2	-10.3%	0.0%	6.1%	-5.1%	-3.3%	16.3%
CCOc1ccc(/C=N/NC(=O)Nc2ccccc2)cc1	3.01µM*	7.3µM*	-8.1%	2.24µM*	?	5.01µM*
CCOc1ccc(C(=O)N[C@H](C(=O)Nc2ccccc2OC)C(C)C)cc1	6.5%	2.1%	.	3.8%	-5.3%	.
O=C(O)c1cccc(N/N=C/c2cn(-c3ccccc3)nc2-c2cccs2)c1	1.35µM*	?	-5.9%	2µM*	3.55µM*	14.1µM*
CC1CCCN(c2ccc(C(=O)NCc3ccccc3)cn2)C1 (centres undefined)	?	4.8%	1.8%	?	17.5%	?
COc1ccc(N2CCN(C(=O)c3nn(-c4ccc(C)cc4)c(=O)n(C)c3=O)CC2)cc1	-2.1%	.	.	.	.	.
O=C(Nc1ccc2nc(-c3ccccn3)[nH]c2c1)C1CCCCC1	5.36µM*	20.6µM*	-3.7%	?	?	11.2µM*
CC(=O)NS(=O)(=O)c1ccc(NC(=O)c2cc(-c3ccc(C)c(C)c3)nc3ccccc23)cc1	1.35µM*	2.8%	-1.2%	10.0%	13.1%	1.9%
CCN(c1ccc(NS(=O)(=O)c2cc(Cl)ccc2Cl)cc1)C(C)C	-1.8%	4.5%	2.2%	13.1%	0.5%	-25.3%
O=c1oc(-c2cccnc2)nc2ccccc12	3.0%	0.3%	-5.1%	4.0%	-2.8%	-13.3%
CN(C)CCCNS(=O)(=O)c1cc(Cl)c(Cl)cc1Cl	0.5%	0.0%	.	1.4%	-1.2%	.
O=C(O)/C=C/C(=O)Nc1ccc(OC(F)F)cc1	-1.1%	0.5%	2.4%	-0.2%	1.1%	4.1%
CCOC(=O)/C(C#N)=C/c1ccc(SC)cc1	13.5µM*	4.1%	-1.9%	-2.8%	8.8%	-24.1%
SMILES	FLuc counter	ELG1 genotoxic	KinaseGlo FLuc	Rab9 promoter act	NPC1 promoter act	SMN2 splice enh
COc1cc(OC)c2c(C)c(CC(=O)NCc3ccccc3OC)c(=O)oc2c1	-2.8%	.	.	.	.	3.2%
COc1cccc(-c2nnc(-c3ccc(C(F)(F)F)cc3)o2)c1	?	?	-1.2%	?	?	22.4µM*
CC(C)NC(=O)/C(C#N)=C/c1ccc2c(c1)OCCO2	9.53µM*	22.8%	-0.4%	4.1%	-1.6%	1.8%
COCCCNC(=O)/C=C/c1ccc(Cl)cc1	?	12.3%	-5.5%	17.9%	17.3%	6.5%
c1ccc(-n2ncc3c(NCCN4CCCCC4)ncnc32)cc1	19µM*	?	0.2%	?	?	10.0%
CN1CCC(=O)N([C@H](CC#N)c2ccccc2)CC1	5.3%	3.2%	.	3.7%	2.3%	.
O=C(Nc1ccc2nc(C3CC3)n(Cc3ccc(F)cc3)c(=O)c2c1)c1ccco1	-1.1%	-8.2%	-7.0%	3.5%	23.4%	?
CCN1CCN(c2ccc(NC(=O)c3cccc(F)c3)cc2Cl)CC1	16.9µM*	?	-2.6%	3.55µM*	?	.
COc1ccccc1NC(=O)COC(=O)c1c(C)nn(-c2ccccc2)c1C	7.57µM*	13.7%	.	?	?	.
O=C(CCNC(=O)c1ccccc1)NCc1ccccc1F	2.69µM*	10.6%	.	18.9%	10.4%	.
O=C(CCCN1C(=O)/C(=C\c2ccccc2)SC1=S)Nc1cccc(C(=O)O)c1	?	-0.4%	.	3.4%	2.1%	.
CC(C)c1ccc(OC(=O)c2cc(-c3ccc(Cl)cc3)on2)cc1	-4.6%	.	.	.	.	.
Cc1cnc(NC(=O)COc2ccc3c(c2)CCC3)s1	1.2µM*	0.651µM*	.	?	0.562µM*	.
COc1ccc2oc(=N)c(C(=O)Nc3ccccc3)cc2c1	0.953µM*	?	-15.9%	3.16µM*	?	12.6µM*
Cn1ccc2cc3c(cc21)CCN3C(=O)Nc1cccnc1	6.01µM*	?	-3.1%	3.16µM*	3.66µM*	?
O=C(CCn1cccn1)N1CCCC(N2CCN(c3cccc(Cl)c3)CC2)C1 (centres undefined)	-1.4%	-7.1%	.	18.9%	11.6%	.
O=C(Cn1cc(C(F)(F)F)ccc1=O)NC1CCCC1	4.4%	-0.7%	.	0.8%	-3.1%	.
O=C(CCS(=O)(=O)c1ccccc1)NC1CCCCC1	16.9µM*	14.6µM*	.	?	25.4%	.
N=c1nc(N)nc2n1NC(c1ccc(F)cc1)=CS2	15.1µM*	15.8%	0.1%	-1.8%	-0.7%	20.3%
